# What was measured:
# [1] = target: Serine/threonine-protein kinase pim-2 (Homo sapiens) (UniProt Q9P1W9); conditions: at 1 µM;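 note: each value is a mean of the inhibition measurements against the kinase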
# [2] = target: Serine/threonine-protein kinase pim-3 (Homo sapiens) (UniProt Q86V86); conditions: at 0.1 µM
# [3] = target: Serine/threonine-protein kinase pim-3 (Homo sapiens) (UniProt Q86V86); conditions: at 1 µM
# [4] = target: T1, MAP kinase-activated protein kinase 5 (Homo sapiens) (UniProt Q8IW41); conditions: at 0.1 µM
# T1 sequence (whole entry): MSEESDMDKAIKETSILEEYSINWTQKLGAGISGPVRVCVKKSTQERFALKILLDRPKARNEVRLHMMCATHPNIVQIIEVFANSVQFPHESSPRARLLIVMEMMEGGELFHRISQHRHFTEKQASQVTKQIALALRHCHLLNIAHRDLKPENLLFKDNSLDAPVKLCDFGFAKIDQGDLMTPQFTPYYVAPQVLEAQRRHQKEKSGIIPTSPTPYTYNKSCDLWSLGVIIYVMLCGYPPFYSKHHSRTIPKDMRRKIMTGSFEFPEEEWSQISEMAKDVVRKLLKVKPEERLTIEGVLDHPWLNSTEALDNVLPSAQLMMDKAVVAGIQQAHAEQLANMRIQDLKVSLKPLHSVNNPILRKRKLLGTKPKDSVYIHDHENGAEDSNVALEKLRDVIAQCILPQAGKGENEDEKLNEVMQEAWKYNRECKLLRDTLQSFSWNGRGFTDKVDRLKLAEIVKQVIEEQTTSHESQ
# [5] = target: T1, MAP kinase-activated protein kinase 5 (Homo sapiens); conditions: at 1 µM
# [6] = target: Serine/threonine-protein kinase SIK1 (Homo sapiens) (UniProt P57059); conditions: at 0.1 µM
# [7] = target: Serine/threonine-protein kinase SIK1 (Homo sapiens) (UniProt P57059); conditions: at 1 µM
# [8] = target: Serine/threonine-protein kinase SIK2 (Homo sapiens) (UniProt Q9H0K1); conditions: at 0.1 µM
# [9] = target: Serine/threonine-protein kinase SIK2 (Homo sapiens) (UniProt Q9H0K1); conditions: at 1 µM
# [10] = target: T2, Serine/threonine-protein kinase TBK1 (Homo sapiens) (UniProt Q9UHD2); conditions: at 0.1 µM
# T2 sequence (whole entry): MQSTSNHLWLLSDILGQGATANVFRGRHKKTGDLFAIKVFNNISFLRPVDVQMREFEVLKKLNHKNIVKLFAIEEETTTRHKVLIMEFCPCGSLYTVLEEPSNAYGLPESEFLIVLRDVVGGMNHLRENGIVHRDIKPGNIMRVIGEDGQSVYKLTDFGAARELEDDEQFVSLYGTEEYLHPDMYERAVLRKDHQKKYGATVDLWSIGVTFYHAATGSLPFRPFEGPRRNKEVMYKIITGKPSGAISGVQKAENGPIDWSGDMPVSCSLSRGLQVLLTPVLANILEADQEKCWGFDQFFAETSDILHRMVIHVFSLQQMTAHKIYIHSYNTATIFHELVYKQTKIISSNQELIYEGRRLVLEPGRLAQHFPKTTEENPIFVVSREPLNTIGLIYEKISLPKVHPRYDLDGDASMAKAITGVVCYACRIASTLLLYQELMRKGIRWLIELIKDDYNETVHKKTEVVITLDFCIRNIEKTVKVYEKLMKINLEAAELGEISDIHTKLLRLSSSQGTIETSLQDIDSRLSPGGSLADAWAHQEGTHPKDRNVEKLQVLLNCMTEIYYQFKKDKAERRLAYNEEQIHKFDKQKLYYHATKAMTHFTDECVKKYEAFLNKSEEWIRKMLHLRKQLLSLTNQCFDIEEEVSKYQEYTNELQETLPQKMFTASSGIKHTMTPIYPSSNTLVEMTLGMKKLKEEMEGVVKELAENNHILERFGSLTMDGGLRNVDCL
# [11] = target: T2, Serine/threonine-protein kinase TBK1 (Homo sapiens); conditions: at 1 µM
# [12] = target: T3, Testis-specific serine/threonine-protein kinase 1 (Homo sapiens) (UniProt Q9BXA7); conditions: at 0.1 µM
# T3 sequence (whole entry): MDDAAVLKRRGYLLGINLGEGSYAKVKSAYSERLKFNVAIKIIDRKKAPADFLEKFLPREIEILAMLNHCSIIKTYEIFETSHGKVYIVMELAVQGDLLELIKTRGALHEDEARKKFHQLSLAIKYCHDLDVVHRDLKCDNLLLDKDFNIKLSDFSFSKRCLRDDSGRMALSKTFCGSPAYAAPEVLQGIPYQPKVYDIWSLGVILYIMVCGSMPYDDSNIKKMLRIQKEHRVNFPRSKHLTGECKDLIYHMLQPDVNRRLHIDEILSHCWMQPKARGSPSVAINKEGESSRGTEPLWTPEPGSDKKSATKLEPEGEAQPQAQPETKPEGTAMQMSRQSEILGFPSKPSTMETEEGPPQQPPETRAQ
# [13] = target: T3, Testis-specific serine/threonine-protein kinase 1 (Homo sapiens); conditions: at 1 µM
# [14] = target: T4, Testis-specific serine/threonine-protein kinase 2 (Homo sapiens) (UniProt Q96PF2); conditions: at 0.1 µM
# T4 sequence (whole entry): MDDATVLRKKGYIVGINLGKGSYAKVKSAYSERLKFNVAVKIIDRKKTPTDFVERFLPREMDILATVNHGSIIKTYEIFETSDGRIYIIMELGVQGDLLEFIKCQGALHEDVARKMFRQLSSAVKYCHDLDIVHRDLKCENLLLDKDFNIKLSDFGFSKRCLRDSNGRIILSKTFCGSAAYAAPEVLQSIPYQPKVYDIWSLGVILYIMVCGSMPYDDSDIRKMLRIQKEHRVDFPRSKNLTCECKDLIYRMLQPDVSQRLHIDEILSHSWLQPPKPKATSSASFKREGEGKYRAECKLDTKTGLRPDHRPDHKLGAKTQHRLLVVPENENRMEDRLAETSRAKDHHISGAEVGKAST
# [15] = target: T4, Testis-specific serine/threonine-protein kinase 2 (Homo sapiens); conditions: at 1 µM
# [16] = target: Casein kinase I isoform alpha (Homo sapiens) (UniProt P48729); conditions: at 0.1 µM
# [17] = target: Casein kinase I isoform alpha (Homo sapiens) (UniProt P48729); conditions: at 1 µM
# [18] = target: Casein kinase I isoform gamma-1 (Homo sapiens) (UniProt Q9HCP0); conditions: at 0.1 µM
# [19] = target: Casein kinase I isoform gamma-1 (Homo sapiens) (UniProt Q9HCP0); conditions: at 1 µM
# [20] = target: Casein kinase I isoform gamma-2 (Homo sapiens) (UniProt P78368); conditions: at 0.1 µM;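 note: values are mean inhibition figures reported as part of the GSK PKIS dataset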
# Sequence of Casein kinase I isoform gamma-2 (Homo sapiens) (P78368 whole entry, looked up, canonical isoform): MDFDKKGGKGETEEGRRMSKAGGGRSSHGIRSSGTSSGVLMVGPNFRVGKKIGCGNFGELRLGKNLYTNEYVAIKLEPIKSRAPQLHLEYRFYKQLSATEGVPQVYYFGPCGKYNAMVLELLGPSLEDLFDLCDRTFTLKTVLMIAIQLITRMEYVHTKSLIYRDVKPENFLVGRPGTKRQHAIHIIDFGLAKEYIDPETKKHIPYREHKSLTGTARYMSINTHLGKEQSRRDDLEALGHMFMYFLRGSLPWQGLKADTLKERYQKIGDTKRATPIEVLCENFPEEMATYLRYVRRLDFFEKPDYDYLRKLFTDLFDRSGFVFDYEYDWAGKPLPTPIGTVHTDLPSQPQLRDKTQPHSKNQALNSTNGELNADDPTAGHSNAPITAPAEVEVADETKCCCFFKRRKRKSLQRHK
# Sequence of Serine/threonine-protein kinase SIK2 (Homo sapiens) (Q9H0K1 whole entry, looked up): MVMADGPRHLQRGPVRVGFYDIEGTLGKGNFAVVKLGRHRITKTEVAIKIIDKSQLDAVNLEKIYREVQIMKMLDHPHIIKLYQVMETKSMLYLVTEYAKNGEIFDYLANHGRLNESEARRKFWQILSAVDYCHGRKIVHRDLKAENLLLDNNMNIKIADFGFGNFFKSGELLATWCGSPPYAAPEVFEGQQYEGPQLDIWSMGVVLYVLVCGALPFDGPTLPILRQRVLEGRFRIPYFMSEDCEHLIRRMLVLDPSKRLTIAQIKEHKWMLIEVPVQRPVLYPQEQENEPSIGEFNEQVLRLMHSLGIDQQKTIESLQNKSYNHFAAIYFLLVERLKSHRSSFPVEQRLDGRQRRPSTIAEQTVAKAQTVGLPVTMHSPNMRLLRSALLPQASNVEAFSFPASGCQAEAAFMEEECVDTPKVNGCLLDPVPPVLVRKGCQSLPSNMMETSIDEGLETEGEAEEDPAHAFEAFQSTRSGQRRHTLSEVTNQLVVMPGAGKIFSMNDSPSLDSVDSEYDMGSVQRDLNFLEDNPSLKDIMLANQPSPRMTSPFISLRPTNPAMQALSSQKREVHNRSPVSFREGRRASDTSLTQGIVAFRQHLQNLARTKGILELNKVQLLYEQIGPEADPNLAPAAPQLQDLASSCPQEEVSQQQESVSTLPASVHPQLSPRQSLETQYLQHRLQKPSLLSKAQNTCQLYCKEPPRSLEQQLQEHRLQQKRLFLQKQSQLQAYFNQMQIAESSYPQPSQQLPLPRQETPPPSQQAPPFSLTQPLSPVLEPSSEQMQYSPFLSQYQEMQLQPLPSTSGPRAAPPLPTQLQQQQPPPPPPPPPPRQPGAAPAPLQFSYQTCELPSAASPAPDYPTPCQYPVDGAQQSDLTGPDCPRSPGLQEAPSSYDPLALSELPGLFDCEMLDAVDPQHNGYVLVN
# Sequence of Casein kinase I isoform alpha (Homo sapiens) (P48729 2-337 limits assumed): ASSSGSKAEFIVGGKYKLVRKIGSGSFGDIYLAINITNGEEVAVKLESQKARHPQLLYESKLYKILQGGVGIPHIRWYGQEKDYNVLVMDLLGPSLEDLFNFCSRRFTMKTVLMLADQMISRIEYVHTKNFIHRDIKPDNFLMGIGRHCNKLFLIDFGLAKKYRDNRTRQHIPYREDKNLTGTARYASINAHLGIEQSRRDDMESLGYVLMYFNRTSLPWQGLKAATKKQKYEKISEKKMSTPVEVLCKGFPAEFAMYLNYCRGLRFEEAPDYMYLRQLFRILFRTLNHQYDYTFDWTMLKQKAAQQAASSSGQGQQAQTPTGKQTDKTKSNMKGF
# Sequence of Serine/threonine-protein kinase SIK1 (Homo sapiens) (P57059 whole entry): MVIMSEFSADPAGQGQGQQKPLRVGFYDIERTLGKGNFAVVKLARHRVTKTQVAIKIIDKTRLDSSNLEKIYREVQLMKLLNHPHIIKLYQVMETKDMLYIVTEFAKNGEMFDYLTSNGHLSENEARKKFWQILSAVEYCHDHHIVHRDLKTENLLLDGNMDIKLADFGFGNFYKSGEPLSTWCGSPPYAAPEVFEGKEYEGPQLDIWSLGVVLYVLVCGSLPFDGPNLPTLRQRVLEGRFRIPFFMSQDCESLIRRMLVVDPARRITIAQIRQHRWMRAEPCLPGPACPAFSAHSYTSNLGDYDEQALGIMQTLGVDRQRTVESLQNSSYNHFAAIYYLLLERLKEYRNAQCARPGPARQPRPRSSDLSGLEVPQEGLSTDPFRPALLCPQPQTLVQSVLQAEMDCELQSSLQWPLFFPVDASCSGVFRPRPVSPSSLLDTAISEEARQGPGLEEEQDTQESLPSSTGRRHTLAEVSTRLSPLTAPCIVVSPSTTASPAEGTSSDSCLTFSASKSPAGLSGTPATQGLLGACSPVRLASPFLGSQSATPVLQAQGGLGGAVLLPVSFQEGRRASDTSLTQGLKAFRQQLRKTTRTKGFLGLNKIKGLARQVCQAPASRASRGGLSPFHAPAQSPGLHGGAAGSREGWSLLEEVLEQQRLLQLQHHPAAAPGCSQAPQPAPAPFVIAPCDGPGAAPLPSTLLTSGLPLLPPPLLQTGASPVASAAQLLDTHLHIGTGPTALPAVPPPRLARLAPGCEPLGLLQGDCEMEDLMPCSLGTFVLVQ
# Sequence of Serine/threonine-protein kinase pim-2 (Homo sapiens) (Q9P1W9 whole entry, looked up): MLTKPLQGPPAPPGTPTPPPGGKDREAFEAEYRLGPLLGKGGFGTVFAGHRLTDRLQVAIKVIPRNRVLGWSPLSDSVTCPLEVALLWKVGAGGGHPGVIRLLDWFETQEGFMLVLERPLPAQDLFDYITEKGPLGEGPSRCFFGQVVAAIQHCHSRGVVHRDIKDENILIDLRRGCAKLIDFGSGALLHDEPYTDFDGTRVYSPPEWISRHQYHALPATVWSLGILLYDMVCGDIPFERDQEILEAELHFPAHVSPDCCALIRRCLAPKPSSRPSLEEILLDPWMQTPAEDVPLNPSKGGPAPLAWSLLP
# Sequence of Casein kinase I isoform gamma-1 (Homo sapiens) (Q9HCP0 whole entry, looked up, canonical isoform): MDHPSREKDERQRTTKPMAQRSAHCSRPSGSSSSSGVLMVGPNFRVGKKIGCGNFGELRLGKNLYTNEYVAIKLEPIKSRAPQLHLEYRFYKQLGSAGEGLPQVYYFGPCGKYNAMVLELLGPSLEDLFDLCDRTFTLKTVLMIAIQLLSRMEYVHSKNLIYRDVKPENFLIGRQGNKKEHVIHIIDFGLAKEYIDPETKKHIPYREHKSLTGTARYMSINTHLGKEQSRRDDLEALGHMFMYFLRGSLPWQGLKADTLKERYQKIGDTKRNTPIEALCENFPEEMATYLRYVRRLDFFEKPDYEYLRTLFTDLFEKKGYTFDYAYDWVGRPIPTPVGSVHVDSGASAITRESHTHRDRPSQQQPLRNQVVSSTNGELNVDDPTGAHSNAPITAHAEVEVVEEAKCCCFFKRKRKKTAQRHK
SMILES,inhibition [1],inhibition [2],inhibition [3],inhibition [4],inhibition [5],inhibition [6],inhibition [7],inhibition [8],inhibition [9],inhibition [10],inhibition [11],inhibition [12],inhibition [13],inhibition [14],inhibition [15],inhibition [16],inhibition [17],inhibition [18],inhibition [19],inhibition [20]
COc1ccccc1Nc1ncc(-c2ccccc2)o1,0.53%,0.22%,0.86%,2.09%,1.9%,-1.04%,14.1%,1.94%,5.2%,1.18%,2.91%,4.78%,4.46%,2.44%,2.11%,2.14%,2.52%,4.56%,5.25%,4.37%
Cn1cc(C=C2C(=O)Nc3cccnc32)c2ccccc21,3.47%,0.47%,11.5%,0.25%,1.48%,-0.28%,9.48%,2.86%,4.37%,2.42%,10.2%,1.87%,1.12%,-0.65%,-0.52%,3.21%,14.3%,2.59%,4.56%,1.76%
Nc1nc(-c2ccccn2)c(-c2ccc3ncccc3n2)s1,0.01%,0.6%,2.63%,1.31%,1.64%,4.91%,3.52%,4.07%,4.74%,2.8%,5.59%,2.46%,2.87%,0.45%,1.96%,2.13%,6.1%,3.23%,12.6%,3.14%
N#Cc1c(NC(=O)c2cccc3ccccc23)sc2c1CCCC2,-0.27%,-0.51%,-1.85%,0.72%,0.28%,7.26%,9.67%,2.47%,12.4%,0.12%,6.64%,3.39%,2.26%,0.88%,0.92%,-0.66%,2.15%,2.73%,2.82%,2.2%
COc1ccc(-c2nn3ncccc3c2-c2ccnc(Nc3ccc(Cl)c(C(F)(F)F)c3)n2)cc1,0.14%,1.02%,2.53%,1.42%,1.91%,2.76%,5.43%,5.44%,1.72%,0.22%,2.16%,2.65%,4.89%,2.27%,5.15%,-4.74%,0.96%,1.89%,2.18%,1.23%
c1cnn2ncc(-c3ccnc(Nc4ccc5c(c4)OCCO5)n3)c2c1,4.39%,0.84%,16.2%,1.78%,2.58%,9.87%,20.4%,11.1%,17.7%,3.41%,23.9%,4.39%,18.1%,2.63%,4.19%,9.95%,44.9%,4.47%,22.1%,7.95%
CS(=O)(=O)CCNCc1ccc(-c2ccc3ncnc(Nc4ccc(OCc5ccccc5)c(Cl)c4)c3c2)o1,0.98%,0.47%,1.74%,0.46%,0.34%,1.53%,4.15%,-3.07%,-4.01%,0.47%,2.91%,2.07%,1.74%,-0.14%,0.89%,-0.43%,0.15%,1.35%,0.05%,-0.08%
CCn1c(-c2nonc2N)nc2c(C#CC(C)(C)O)nc(CN3CCCC3)cc21,1.6%,-0.35%,0.7%,-0.65%,-1.46%,-1.04%,0.38%,-6.78%,-1.41%,1.77%,9.67%,0.35%,9.75%,-1.26%,-0.69%,-1.27%,-0.92%,-0.23%,0.92%,-0.27%
COc1cc2ncn(-c3cc(OCc4ccccc4C(F)(F)F)c(C(N)=O)s3)c2cc1OC,-2.85%,-0.3%,5.54%,1.22%,2.23%,9.96%,56.6%,5.82%,35.4%,3.59%,13.6%,2.93%,6.32%,2.18%,2.55%,1.38%,3.61%,0.9%,2.06%,
O=C1NC(=O)C(N2CCc3ccccc32)=C1c1ccc(Cl)cc1,0.77%,-1.28%,-2.25%,1.12%,0.55%,5.76%,7.18%,1.33%,5.15%,3.01%,5.62%,3.65%,2.94%,1.38%,0.39%,4.4%,5.22%,4.48%,5.14%,2.83%
CC1=C(C(=O)Nc2ccc3[nH]ncc3c2)C(c2ccc3ccccc3c2)CC(=O)N1 (centres undefined),0.77%,-0.19%,0.74%,0.65%,1.3%,4.02%,1.28%,5.77%,4.09%,-1.92%,4.09%,1.35%,1.04%,1.35%,0.44%,1.57%,3.29%,1.69%,3.15%,1.16%
Cc1ccc(NC(=O)c2ccnc(N3CCCC3)c2)cc1-c1ccc(C(=O)NCC2CC2)cc1,-1.68%,-0.52%,1.15%,1.02%,1.69%,1.07%,8.28%,0.28%,8.6%,6.98%,8.32%,3.77%,3.59%,1.08%,1.39%,5.28%,2.01%,0.99%,3.3%,-0.87%
COc1ccc(-c2coc3ncnc(N)c23)cc1,1.01%,-0.83%,-1.2%,0.93%,0.22%,1.16%,10.4%,5.46%,7.65%,-0.45%,7.65%,4.08%,3.27%,1.1%,0.95%,6.3%,4.04%,4.29%,4.94%,4.25%

# — ChEMBL document CHEMBL1961873, “Compounds: GSK PKIS; Assays: Nanosyn kinase panel” (2012)
